This is a sample that favours compounds with a hit; in the whole collection about 1.2% have one here.
Phagocyt inh: macrophage phagocytosis inhibition. actives 0.07% (n = 110,000). AID 1029. inhibition, % at 5 µM. J774A.1 macrophage IgG-bead phagocytosis, imaging;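 active = inhibition above the mean of the plate negative controls plus 5 SD, cut at about 13% in these data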;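 also: phagocytic index as fraction of beads internalized from green versus red external bead signal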
F-actin modifier: cytoskeleton assembly modification. HUVEC TNFa F-actin phalloidin imaging, high content. inhibition, % at 2 µM. actives 0.18% (n = 91,000). AID 836;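 active = inhibition above the batch mean plus 3 SD and confirmed as a hit by visual image inspection, cut at about 30% in these data, passing the limit was not always enough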
E-sel TNF inh: blocks E-selectin expression induced by TNF alpha; inhibition, % at 2 µM; actives 0.71% (n = 120,000); HUVEC TNFa-induced E-selectin immunofluorescence, high content;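 active = inhibition above the batch mean plus 3 SD, and confirmed as a hit on visual image review, cut at about 43% in these data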
VCAM1 TNFa inh: reduces TNF alpha induced VCAM1 expression in HUVEC; HUVEC TNFa-induced VCAM-1 immunofluorescence, high-content imaging; inhibition, % at 2 µM; actives 0.48% (n = 95,000); AID 802;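 active = inhibition above the batch mean plus 3 SD, with images confirmed as a hit by eye, cut at about 37% in these data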
SDO1 yeast rescue: restores growth of sdo1-depleted yeast; z-score at 10 µM; actives 0.21% (n = 140,000); S. cerevisiae sdo1-depleted JHY4D growth rescue, OD600 30 h; hits give high values; pdr5 snq2 efflux-pump mutant strain;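 active = z-score above 3 at both the 24 hr and the 30 hr optical density reads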
HUVEC tox TNFa: toxic to HUVEC cells under TNF alpha stimulation | HUVEC TNFalpha-stimulated, Hoechst cell count, imaging | cell count reduction, % at 2 µM | actives 0.17% (n = 93,000) | AID 848;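 active = cell count reduction exceeding the screen mean by over 5 SD, scaled to untreated wells per plate, cut at about 78% in these data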;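 also: cells counted after 24 h of TNF alpha exposure following the 1 h pretreatment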
SDO1 rescue DR: confirmation of growth rescue in SDO1-depleted yeast, bone marrow failure; shares compounds with SDO1 yeast rescue; S. cerevisiae JHY4D (SDO1-depleted) growth rescue, OD600, 30 h; hits give high values; efflux-deficient strain, SNQ2 and PDR5 mutated; OD recovery (concentration not given with the values); actives 44% (n = 440); AID 949;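 active = yeast growth recovered at 30 hours, either rising with dose fitted slope above 0.001 or with average optical density gain above 0.07, some results past the limit were not filed as active; inactive = growth falling with dose or no effect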
Hits are given with their value; . = inactive; / = no result given.

SMILES	Phagocyt inh	F-actin modifier	E-sel TNF inh	VCAM1 TNFa inh	SDO1 yeast rescue	HUVEC tox TNFa	SDO1 rescue DR
O=C(Nc1ccc(S(=O)(=O)N2CCCCCC2)cc1)c1ccco1	.	.	.	.	.	.	.
COc1cccc(CNC(=O)C2CCCN(S(=O)(=O)c3cccc4nonc34)C2)c1 (centres undefined)	/	/	.	.	.	.	0.086
Cc1ccc(CN2C3CCCC2CC(NC(=O)c2ccc(C)cc2)C3)cc1 (centres undefined)	/	/	.	/	/	/	/
COC(=O)c1c(NC(=O)Cc2cccs2)sc2c1CCCC2	.	.	.	.	7.5	.	.
O=C(CSc1ncnc2c1oc1ccccc12)Nc1ccccc1F	.	.	/	.	.	.	.
Cc1cccc(NC(=O)c2cc3ccccc3o2)c1	/	.	.	.	.	.	/
O=C(CCCOc1ccccc1)N1CCN(c2ccccc2)CC1	.	.	.	.	8.8	.	0.099
COCC(=O)Nc1sc2c(c1C(=O)OC)CCCC2	/	.	.	.	.	.	/
N#CC(C(=O)C1CCCCC1)c1nc2ccccc2[nH]1 (centres undefined)	.	.	.	.	8.8	.	.
CCCCN(C(=O)CCC(=O)Nc1cc(C)on1)C(C(=O)NC(C)(C)C)c1cccc(OC)c1OC (centres undefined)	/	.	.	.	.	.	/
CSC(=S)N/N=C(\C)c1ccccc1	/	/	.	/	/	/	/
CC12CCC(C(=O)N(NC(=O)c3cccnc3)C1=O)C2(C)C (centres undefined)	.	/	/	/	6.2	/	.
COc1ccc2nc3ccccc3nc2c1NC(=O)c1ccc(Cl)cc1Cl	.	/	.	/	.	/	.
COCCn1c(C(C)C)nc2oc3ccccc3c(=O)c2c1=O	.	.	/	.	.	.	/
O=C(NCc1cccnc1)c1ccc(Cl)c(S(=O)(=O)Nc2ccccc2C(=O)NCc2cccnc2)c1	/	/	.	/	/	/	/
Cc1nc(S(=O)(=O)N2CCOCC2)c(C#N)c(C)c1Cl	/	/	/	.	3.8	.	0.087

Source: PubChem
